Results taken from PubChem BioAssay AID1851 (National Center for Advancing Translational Sciences (NCATS), 2009).
Hit rate of the full screen: of about 16,000 compounds, about 5,700 (36%) were called active. About 24% were inconclusive and are not listed. The list shows a part of the results. Unmarked numbers belong to inactive results. Calls come from the whole dose curve; as a rule, active = well fitted curve in the direction sought with a large enough effect; inconclusive = small, poorly fitted or top-dose-only effect, or effect the other way; inactive = no such curve, though single readings can be large or run the other way.

These compounds were tested against Cytochrome P450 1A2 (Homo sapiens) (UniProt P05177) (assay: Cytochrome panel assay with activity outcomes). Conditions: recombinant CYP, pro-luciferin dealkylation, luminescence, p450-cyp1a2; series mostly up to 57.1 µM; activity, negative = inhibition: at the top concentration.
Chain of Cytochrome P450 1A2 (Homo sapiens) (P05177 whole entry, looked up): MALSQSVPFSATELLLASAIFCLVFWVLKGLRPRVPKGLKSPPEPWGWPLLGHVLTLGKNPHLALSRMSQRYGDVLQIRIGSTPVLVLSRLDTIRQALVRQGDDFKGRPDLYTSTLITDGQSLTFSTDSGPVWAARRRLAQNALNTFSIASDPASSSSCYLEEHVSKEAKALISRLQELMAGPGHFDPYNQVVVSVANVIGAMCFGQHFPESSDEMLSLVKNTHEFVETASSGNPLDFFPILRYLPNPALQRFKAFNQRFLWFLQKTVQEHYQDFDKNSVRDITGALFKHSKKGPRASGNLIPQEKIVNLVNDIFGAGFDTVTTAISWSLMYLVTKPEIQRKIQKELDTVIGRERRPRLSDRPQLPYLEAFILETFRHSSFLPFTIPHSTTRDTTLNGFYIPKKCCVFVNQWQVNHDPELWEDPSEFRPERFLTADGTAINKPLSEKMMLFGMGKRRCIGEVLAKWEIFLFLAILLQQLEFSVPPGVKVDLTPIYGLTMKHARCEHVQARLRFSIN
% is set by controls: 0 for no effect and ±100 for the full control effect.

| SMILES | activity, negative = inhibition | AC50 |
| --- | --- | --- |
| CCC#CCOCC(=O)Nc1ccccc1 | – | 25100 nM (active) |
| CC1(C)[C@@H]2CC[C@@](C)(C2)[C@H]1OC(=O)c1ccccc1C(=O)O | 2.82% [at 11.4 µM] | – |
| COC(=O)[C@@]1(Cc2ccc(OC)cc2)[C@@H]2[C@@H](CC(=O)[C@H]2CC(=O)C(=O)N2CCCC2)CN1C(=O)c1ccccc1 | -20.3% | – |
| Nc1c(OCC(=O)O)ccc2cc(S(=O)(=O)O)ccc12 | -5.41% [at 11.4 µM] | – |
| CS(=O)(=O)Nc1cccc(-c2nc(N3CCOCC3)c3ccccc3n2)c1 | – | 5010 nM (active) |
| COC(=O)C1=C(C)NC(=O)NC1c1ccsc1 (configuration not stated) | 12.8% | – |
| CC1=NN(c2ccccc2)C(=O)C1C(=O)c1ccc(Cl)cc1 (configuration not stated) | 1.73% | – |
| c1cc(CNCCCN2CCOCC2)ccn1 | -3% | – |
| CC(=O)N1CCC2(CCCN(Cc3ccccc3)C2)CC1 | 9.1% | – |
| COc1cc2c(cc1NC(=O)c1cc(-c3cccnc3)nc3ccc(C)cc13)oc1ccccc12 | – | 12600 nM (active) |
| Cc1cc(NC(=O)c2c([N+](=O)[O-])cnn2C)no1 | -10.2% | – |
| Cc1cc(O)c(/C=N/Nc2cccc(Cl)c2)c(=O)o1 | – | 2240 nM (active) |
| O=C1CCCc2ccccc2N1Cc1cccc(Cl)c1 | – | 12600 nM (active) |
| CCS(=O)(=O)NCCc1cc2ccc(C)cc2[nH]c1=O | – | 20000 nM (active) |
| O=C(NCCCN1CCCCCC1)C1CC(=O)N(CCc2ccccc2)C1 (configuration not stated) | -4.71% | – |
| CS(=O)(=O)Nc1cccc(-c2ccc3ncnc(N4CCOCC4)c3c2)c1 | – | 12600 nM (active) |
| CS(=O)(=O)Nc1cccc(-c2ccc3ncnc(NC4CC4)c3c2)c1 | – | 631 nM (active) |
| Cc1ccc(C)c(NC(=O)C2(C)CC3c4ccccc4C2c2ccccc23)c1 (configuration not stated) | -20.1% | – |
| Cc1ccc(CS(=O)(=O)CCC(=O)NCCCN2CCCC2=O)cc1 | -15.9% | – |
| Cn1cc(-c2nnc(-c3ccccc3)o2)c2ccccc21 | – | 2000 nM (active) |
| C=CCn1c(SCC)nc2sc3c(c2c1=O)CCc1ccccc1-3 | – | 1780 nM (active) |
| O=c1cnc2cnc(N3CCNCC3)nc2n1Cc1ccc(F)cc1 | – | 15800 nM (active) |
| COc1ccc(-c2nn(-c3ccccc3)cc2/C=N/NC(=O)c2ccc(Br)o2)cc1 | -27.3% | – |
| O=C(CSc1ccc(Cl)cc1)Nc1ccc(N2CCN(C(=O)c3ccc(Cl)cc3)CC2)cc1 | -13.4% | – |
| O=C(OCn1ncc(Cl)c(Cl)c1=O)c1cccc(C(F)(F)F)c1 | – | 2000 nM (active) |

| SMILES | activity, negative = inhibition | AC50 |
| --- | --- | --- |
| Cc1ccccc1-c1cncnc1Nc1ccc(F)cc1 | – | 10000 nM (active) |
| CC(C)Oc1ccc2c(=O)c3cc(C(=O)O)ccc3oc2c1 | -20.5% | – |
| CCc1nnc(NC(=O)C2Cc3ccccc3CN2S(=O)(=O)c2ccc(C)cc2)s1 (configuration not stated) | -13.9% | – |
| CCCN1CNC(=S)N(c2cccc(C)c2C)C1 | -0.257% | – |
| Cc1cc(N2CCN(c3nc4ccccc4s3)CC2)n2ncnc2n1 | – | 15800 nM (active) |
| Nc1nc(=S)[nH]c2c1C1(CCCC1)Cc1ccccc1-2 | – | 891 nM (active) |
| Cc1n[nH]c(C)c1S(=O)(=O)N1CCC(C(=O)O)CC1 | 1.2% | – |
| COc1cc2c(cc1NC(=O)Nc1ccccc1)oc1ccccc12 | – | 2000 nM (active) |
| CCOC(=O)c1c(C)nc2sc3c(=O)n(-c4ccc(C)cc4)cnc3c2c1-c1ccc(OC)cc1 | 12.7% | – |
| CSC(N)=NCCC[C@@H](N)C(=O)O | -1.68% | – |
| COC(=O)[C@@]1(Cc2ccc(F)cc2)[C@H]2c3cc(C(=O)N(C)C)n(Cc4ccc(C)c(F)c4F)c3C[C@H]2CN1C(=O)c1ccccc1 | -11.2% | – |
| Cc1ccc(/C=N\Nc2nc3ccc(Cl)cc3[nH]2)o1 | – | 2000 nM (active) |
| COc1ccc(-c2cc(C(F)(F)F)nc(N3CCOCC3)n2)cc1OC | – | 501 nM (active) |
| Cc1ccc(-n2c(C)nc3c(cnn3-c3ccc(F)cc3)c2=O)cc1C | – | 2510 nM (active) |
| CN(C)Cc1cc(Cl)c(O)c(CN(C)C)c1 | -10.7% [at 11.4 µM] | – |
| O=C1CCCc2ccccc2N1Cc1ccccc1Cl | – | 14100 nM (active) |
| O=c1c(O)c(-c2cc(O)c(O)c(O)c2)oc2cc(O)cc(O)c12 | – | 5010 nM (active) |
| COc1cc(O)oc1C=Nc1ccc(Cl)cc1 | – | 2240 nM (active) |
| C=CCCC(=O)Nc1nc(C)c(-c2csc(Nc3ccc(Cl)cc3)n2)s1 | – | 5010 nM (active) |
| CC1CCCN(CC(O)COCC2COc3ccccc3O2)C1 (configuration not stated) | -7.91% | – |
| Cc1cccc(C)c1OC1(c2ccccc2)OC(=O)c2ccccc21 (configuration not stated) | – | 20000 nM (active) |
| CC1CCCCN1c1nc(-c2ccncc2)nc2ccccc12 (configuration not stated) | – | 355 nM (active) |
| O=C(O)c1cc2c(o1)CCC/C2=N\O | -4.91% | – |
| CC(=O)OC[C@H]1O[C@@H](O/N=C(\C)CCN2CCCCc3nc(C)c(C)cc32)[C@H](OC(C)=O)[C@@H](OC(C)=O)[C@H]1OC(C)=O | -3.61% [at 11.4 µM] | – |
| CN(C)c1ncc2nc(-c3cccs3)c(=O)n(C[C@H]3CCCO3)c2n1 | – | 1580 nM (active) |

| SMILES | activity, negative = inhibition | AC50 |
| --- | --- | --- |
| CC(C)CN1CCC2(CC1)CCN(C(=O)c1ccncc1)CC2 | 7.78% | – |
| CCC(=O)NC(=S)N1CCN(c2ccc([N+](=O)[O-])cc2Cl)CC1 | – | 12600 nM (active) |
| CC(=O)c1cc(C#N)c(Oc2cccc(C(F)(F)F)c2)nc1C | – | 1120 nM (active) |
| CO[C@@H]1COC(=O)CC=C[C@@H](C)[C@@H]2C=C[C@H](O)[C@@H](COC(=O)C/C=C\[C@H]1C)O2 | -1.42% [at 11.4 µM] | – |
| O=[N+]([O-])c1ccccc1N/N=C/c1c[nH]c2ccccc12 | – | 5620 nM (active) |
| Cc1ccccc1C(=O)NC(=S)NCC(=O)c1ccccc1 | – | 10000 nM (active) |
| CCCc1cc(=O)oc2cc(OCc3nn[nH]n3)ccc12 | – | 12600 nM (active) |
| COc1ccccc1-c1cncnc1N(C)Cc1ccco1 | – | 15800 nM (active) |
| CCOC(=O)c1cnc(-c2ccccc2)nc1Oc1ccccc1 | – | 631 nM (active) |
| O=C(O)CCc1ccc(-c2ccc(Cl)cc2)n1CCC(=O)O | -20.3% | – |
| O=C(COc1ccc2ccccc2c1)N1CCN(C(=O)c2cccnc2)CC1 | -16% | – |
| O=C(O)c1ccc(Sc2nnnn2-c2ccccc2)c([N+](=O)[O-])c1 | -12% | – |
| N#C/C(=C\Nc1ccccn1)C(=O)C1CC1 | – | 1260 nM (active) |
| Cc1ccccc1CS(=O)(=O)CCC(=O)NCCCN1CCN(c2ccccc2F)CC1 | -19.6% | – |
| CCOC(=O)c1cc(CC)sc1NC(=O)C(c1ccccc1)c1ccccc1 | -18.9% | – |
| Cc1ccc(OC(=O)c2oc3ccc(F)cc3c2C)c(C)c1 | – | 2510 nM (active) |
| O=C(/C=C/c1ccccc1Cl)NCCN1CCOCC1 | -27.1% | – |
| Cc1cccc(OCCCCCn2ccnc2)c1 | – | 282 nM (active) |
| Cn1c(CN2CCCC2)nc2cc(NC(=O)C3CCCCC3)ccc21 | 4.54% | – |
| O=C1c2ccccc2C(=O)N1CCCCN(C(=O)c1ccc([N+](=O)[O-])cc1)c1ccc(Cl)cc1 | -16.4% | – |
| COc1ccccc1CNc1nc(-c2c(C)noc2C)nc2ccccc12 | – | 631 nM (active) |
| Cc1ccccc1C(=O)NNC(=O)c1ccoc1C | -5.51% | – |
| COc1ccc2[nH]cc(CCNc3ccnc(-c4ccccc4Cl)n3)c2c1 | – | 398 nM (active) |
| CC(=O)NS(=O)(=O)c1ccc(N)cc1 | 4.18% [at 25.6 µM] | – |
| CC(=O)Nc1cc(S(=O)(=O)Nc2ccccc2)c(C)cc1C | -0.331% | – |

| SMILES | activity, negative = inhibition | AC50 |
| --- | --- | --- |
| Cc1ccc(NS(=O)(=O)c2ccccc2Cl)c2c1CC(C)(C)O2 | – | 1260 nM (active) |
| O=C(Nc1ccccc1)N1CC2(CCN(C(=O)c3cc(C(F)(F)F)cc(C(F)(F)F)c3)CC2)C1 | -6.53% | – |
| COc1cccc(-c2nc(NCc3cnc(C)cn3)c3ccccc3n2)c1 | – | 398 nM (active) |
| CCOCCCN1C(=O)CN(C2CCCCCC2)C(=O)C1c1ccc(OC)cc1 (configuration not stated) | -10.7% | – |
| CSc1nc(Oc2ccc(=O)[nH]n2)nc(N(C)C)n1 | -8.98% | – |
| C=CCn1c(-c2cccn(Cc3ccccc3)c2=O)n[nH]c1=S | 8.59% | – |
| O=C(CN(CC1CCCO1)C(=O)CNS(=O)(=O)c1ccc(Cl)cc1)NCCc1ccccc1 (configuration not stated) | -20.7% | – |
| O=C(N/N=C1/C[C@@H](O)[C@@H](O)[C@@H]2[C@H]3C(=O)N(c4ccc(F)cc4F)C(=O)[C@@H]3CC[C@H]12)OCc1ccccc1 | -2.59% [at 11.4 µM] | – |
| C=CCN(CC=C)C(=O)C(=O)c1cc(C)n(-c2ccc([N+](=O)[O-])cc2)c1C | -5.98% | – |
| CN(C)C(=O)c1ccc(-c2nc(Nc3ccccc3)c3ccccc3n2)cc1 | – | 398 nM (active) |
| CSc1ccc(NC(=O)NCCCN2CCN(c3ccccc3F)CC2)cc1 | – | 2510 nM (active) |
| CS(=O)(=O)Nc1cccc(-c2nc(Nc3ccncc3)c3ccccc3n2)c1 | – | 631 nM (active) |
| CC(=O)Nc1sc2c(c1C(N)=O)CCCC2 | – | 3160 nM (active) |
| Cc1ccc(NC(=O)CCC(=O)c2ccc(F)cc2)cc1Cl | – | 6310 nM (active) |
| COc1ccc(CCNC(=O)C2CCN(S(=O)(=O)c3cccc4nsnc34)CC2)cc1OC | -0.953% | – |
| O=S1(=O)N[C@H]2CC[C@@H]3NS(=O)(=O)N[C@H]4CC[C@H](N1)N4S(=O)(=O)N23 | 2.05% [at 11.4 µM] | – |
| Cc1ccc(N=Nc2ccc(N)cc2C)c(S(N)(=O)=O)c1 | – | 501 nM (active) |
| Cn1c(=O)c(-c2ccc(Cl)cc2)nc2cnc(Oc3ccccc3)nc21 | – | 200 nM (active) |
| CC1(C)OCC([C@H](O)C2=CCCCC2=O)CO1 | -1.5% [at 11.4 µM] | – |
| NCC[C@H](N)C(=O)O | -8.87% [at 2.29 µM] | – |
| c1ccc(CCSc2nccn2-c2ccccc2)cc1 | – | 1780 nM (active) |
| N/C(=N\OC(=O)Cc1ccc(Cl)cc1)c1cccnc1 | – | 11200 nM (active) |
